From the supplement of paper PMC11732987, “Enantioselective OTUD7B fragment discovery through chemoproteomics screening and high-throughput optimisation” (Communications Chemistry, 2025)

Columns and labels:
Assay in all cases: log2 ratio of Biotin-Ahx-Ub-VS probe labelling (fragment/DMSO); higher = less target engagement (more negative = stronger competition), active = hit call of the paper (q ≤ 0.05, log2 ratio ≤ -1)
Conditions in all cases: compound concentration: 200 uM; treatment time: 3 h
USP42 = molecular target: T1, USP42 (UniProt Q9H9J4)
T1 sequence (whole entry): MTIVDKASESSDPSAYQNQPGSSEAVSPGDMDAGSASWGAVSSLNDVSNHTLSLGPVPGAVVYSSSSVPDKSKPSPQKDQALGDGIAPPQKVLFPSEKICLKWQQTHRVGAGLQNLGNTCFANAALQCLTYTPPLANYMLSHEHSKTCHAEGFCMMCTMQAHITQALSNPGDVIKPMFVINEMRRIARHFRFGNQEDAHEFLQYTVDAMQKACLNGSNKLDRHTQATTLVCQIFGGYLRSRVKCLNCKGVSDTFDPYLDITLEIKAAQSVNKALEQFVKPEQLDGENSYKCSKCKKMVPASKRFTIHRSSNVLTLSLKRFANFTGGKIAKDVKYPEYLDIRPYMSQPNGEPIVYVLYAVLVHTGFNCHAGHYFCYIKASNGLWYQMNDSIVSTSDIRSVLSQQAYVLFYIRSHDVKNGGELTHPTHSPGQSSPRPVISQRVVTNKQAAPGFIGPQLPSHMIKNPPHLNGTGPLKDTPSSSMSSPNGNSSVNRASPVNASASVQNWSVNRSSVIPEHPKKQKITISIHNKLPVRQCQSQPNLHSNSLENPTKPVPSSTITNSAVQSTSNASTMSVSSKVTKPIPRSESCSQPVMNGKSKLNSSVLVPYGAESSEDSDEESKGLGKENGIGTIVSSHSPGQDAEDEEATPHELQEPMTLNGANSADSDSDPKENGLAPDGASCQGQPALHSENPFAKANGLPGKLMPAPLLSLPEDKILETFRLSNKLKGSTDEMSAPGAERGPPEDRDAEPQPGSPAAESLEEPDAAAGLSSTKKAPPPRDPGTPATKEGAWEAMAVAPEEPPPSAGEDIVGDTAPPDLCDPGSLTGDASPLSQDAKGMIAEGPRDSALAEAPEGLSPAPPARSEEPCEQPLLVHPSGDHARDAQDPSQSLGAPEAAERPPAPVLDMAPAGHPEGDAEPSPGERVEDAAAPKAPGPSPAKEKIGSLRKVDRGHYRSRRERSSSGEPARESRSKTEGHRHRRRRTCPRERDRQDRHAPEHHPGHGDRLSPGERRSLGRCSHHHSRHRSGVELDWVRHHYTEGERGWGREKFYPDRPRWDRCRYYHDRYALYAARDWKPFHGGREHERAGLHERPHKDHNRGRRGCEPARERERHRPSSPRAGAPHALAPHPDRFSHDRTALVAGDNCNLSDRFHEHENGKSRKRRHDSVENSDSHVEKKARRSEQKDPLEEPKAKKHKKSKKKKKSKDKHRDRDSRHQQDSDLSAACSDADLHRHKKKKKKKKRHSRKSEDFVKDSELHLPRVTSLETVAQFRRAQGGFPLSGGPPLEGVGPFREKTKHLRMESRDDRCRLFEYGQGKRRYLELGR
Procedure, shortened: (§1)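 Labelling with Biotin-Ahx-Ub-VS (0.5 µM final, 1 h) followed a 3 h triplicate treatment of HEK293T lysate (495 µg per sample, Tris/CHAPS/IGEPAL buffer with protease inhibitors) with fragment at 200 µM or vehicle. Labelled DUBs were NeutrAvidin-enriched, digested with LysC and trypsin, and run by diaPASEF LC-MS/MS. The values, average log2 fragment/vehicle ratios by unpaired t-test, come from global-median-normalised Spectronaut label-free quantities. Proteins with ≥2 unique peptides were used.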

USP46 = USP46 (UniProt P62068)
Procedure, shortened: as §1

USP47 = molecular target: T2, USP47 (UniProt Q96K76)
T2 sequence (whole entry): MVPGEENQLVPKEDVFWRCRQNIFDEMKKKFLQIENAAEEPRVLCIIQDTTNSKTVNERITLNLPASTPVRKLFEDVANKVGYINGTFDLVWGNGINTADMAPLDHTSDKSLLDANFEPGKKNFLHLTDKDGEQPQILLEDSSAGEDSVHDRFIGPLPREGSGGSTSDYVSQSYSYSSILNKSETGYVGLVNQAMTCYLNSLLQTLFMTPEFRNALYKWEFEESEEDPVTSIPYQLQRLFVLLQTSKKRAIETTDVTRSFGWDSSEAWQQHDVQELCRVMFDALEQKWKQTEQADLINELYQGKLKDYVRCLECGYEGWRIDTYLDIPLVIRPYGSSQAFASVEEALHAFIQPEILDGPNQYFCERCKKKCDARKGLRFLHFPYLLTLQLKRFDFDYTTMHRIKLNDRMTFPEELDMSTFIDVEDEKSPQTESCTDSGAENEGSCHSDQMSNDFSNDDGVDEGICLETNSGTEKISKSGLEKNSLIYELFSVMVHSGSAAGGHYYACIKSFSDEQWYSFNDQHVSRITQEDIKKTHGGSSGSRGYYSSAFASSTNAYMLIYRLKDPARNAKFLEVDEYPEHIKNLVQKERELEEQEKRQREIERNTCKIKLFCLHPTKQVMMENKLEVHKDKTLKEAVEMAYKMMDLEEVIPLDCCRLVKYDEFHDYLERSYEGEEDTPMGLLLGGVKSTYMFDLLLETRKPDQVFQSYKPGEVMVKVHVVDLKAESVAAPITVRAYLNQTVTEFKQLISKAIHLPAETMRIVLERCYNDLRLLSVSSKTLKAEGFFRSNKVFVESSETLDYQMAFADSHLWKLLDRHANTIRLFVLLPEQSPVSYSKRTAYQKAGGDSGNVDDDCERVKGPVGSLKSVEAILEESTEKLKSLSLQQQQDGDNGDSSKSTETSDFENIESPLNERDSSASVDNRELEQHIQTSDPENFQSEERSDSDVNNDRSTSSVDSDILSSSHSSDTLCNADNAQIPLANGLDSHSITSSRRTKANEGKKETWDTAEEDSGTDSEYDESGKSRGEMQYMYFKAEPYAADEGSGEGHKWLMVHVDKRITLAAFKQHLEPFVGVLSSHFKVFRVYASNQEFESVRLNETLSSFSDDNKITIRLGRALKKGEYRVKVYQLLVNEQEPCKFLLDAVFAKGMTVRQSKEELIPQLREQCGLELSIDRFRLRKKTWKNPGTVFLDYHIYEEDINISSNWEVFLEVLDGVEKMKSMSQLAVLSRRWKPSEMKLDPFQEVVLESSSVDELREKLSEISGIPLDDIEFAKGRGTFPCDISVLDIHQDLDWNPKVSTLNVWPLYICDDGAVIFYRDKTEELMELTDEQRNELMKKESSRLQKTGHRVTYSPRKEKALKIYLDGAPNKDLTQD
Procedure, shortened: as §1

USP48 = molecular target: T3, USP48 (UniProt Q86UV5)
T3 sequence (whole entry): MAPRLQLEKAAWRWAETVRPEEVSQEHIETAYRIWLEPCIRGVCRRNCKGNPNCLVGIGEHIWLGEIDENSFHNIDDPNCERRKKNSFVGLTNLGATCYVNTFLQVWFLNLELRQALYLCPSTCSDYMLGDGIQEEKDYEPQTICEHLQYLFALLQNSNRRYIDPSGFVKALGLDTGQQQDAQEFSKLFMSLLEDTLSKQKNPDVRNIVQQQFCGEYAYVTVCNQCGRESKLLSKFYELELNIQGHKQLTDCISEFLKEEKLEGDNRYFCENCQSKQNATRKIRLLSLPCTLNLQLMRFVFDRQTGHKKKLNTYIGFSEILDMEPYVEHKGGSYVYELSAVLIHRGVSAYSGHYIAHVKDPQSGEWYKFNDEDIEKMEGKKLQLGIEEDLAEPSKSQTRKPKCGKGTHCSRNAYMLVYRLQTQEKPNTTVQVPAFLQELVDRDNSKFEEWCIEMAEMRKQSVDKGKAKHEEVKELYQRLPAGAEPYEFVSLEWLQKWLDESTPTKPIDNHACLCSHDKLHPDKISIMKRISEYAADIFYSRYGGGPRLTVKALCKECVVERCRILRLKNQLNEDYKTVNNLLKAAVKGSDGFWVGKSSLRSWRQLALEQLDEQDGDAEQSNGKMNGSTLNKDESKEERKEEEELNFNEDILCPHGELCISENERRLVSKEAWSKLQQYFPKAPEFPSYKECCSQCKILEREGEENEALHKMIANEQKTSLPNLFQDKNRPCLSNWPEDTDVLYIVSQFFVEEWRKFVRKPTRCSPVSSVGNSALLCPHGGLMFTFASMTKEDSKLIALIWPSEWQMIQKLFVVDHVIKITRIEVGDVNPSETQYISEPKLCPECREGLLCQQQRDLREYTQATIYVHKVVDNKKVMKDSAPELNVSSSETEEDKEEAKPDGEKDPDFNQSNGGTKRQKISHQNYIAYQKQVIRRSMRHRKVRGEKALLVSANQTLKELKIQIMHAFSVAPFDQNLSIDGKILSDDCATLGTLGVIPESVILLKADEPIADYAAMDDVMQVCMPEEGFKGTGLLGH
Procedure, shortened: as §1

USP5 = molecular target: T4, USP5 (UniProt P45974)
T4 sequence (whole entry): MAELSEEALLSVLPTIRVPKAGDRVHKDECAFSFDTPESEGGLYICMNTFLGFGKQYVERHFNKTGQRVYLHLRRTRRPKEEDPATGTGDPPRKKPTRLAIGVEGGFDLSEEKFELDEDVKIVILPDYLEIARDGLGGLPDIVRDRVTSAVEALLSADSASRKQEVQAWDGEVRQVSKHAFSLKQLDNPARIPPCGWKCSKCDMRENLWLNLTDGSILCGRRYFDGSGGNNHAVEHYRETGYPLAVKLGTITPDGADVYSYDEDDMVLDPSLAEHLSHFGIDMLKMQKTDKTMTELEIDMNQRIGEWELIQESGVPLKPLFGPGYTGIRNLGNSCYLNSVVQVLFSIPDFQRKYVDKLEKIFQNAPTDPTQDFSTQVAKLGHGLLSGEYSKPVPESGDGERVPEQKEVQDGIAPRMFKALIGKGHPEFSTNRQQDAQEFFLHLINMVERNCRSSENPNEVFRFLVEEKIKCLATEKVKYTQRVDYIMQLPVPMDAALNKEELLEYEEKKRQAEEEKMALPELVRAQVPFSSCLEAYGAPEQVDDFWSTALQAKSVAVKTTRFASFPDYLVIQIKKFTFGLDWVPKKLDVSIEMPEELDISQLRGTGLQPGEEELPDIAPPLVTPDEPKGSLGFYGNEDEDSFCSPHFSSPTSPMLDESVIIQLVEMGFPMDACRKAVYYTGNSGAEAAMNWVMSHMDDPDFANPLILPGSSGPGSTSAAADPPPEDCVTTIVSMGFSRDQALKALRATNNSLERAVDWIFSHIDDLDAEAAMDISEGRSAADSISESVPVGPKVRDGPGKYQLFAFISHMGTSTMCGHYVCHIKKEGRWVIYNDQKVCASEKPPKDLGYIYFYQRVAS
Procedure, shortened: as §1

USP54 = USP54 (UniProt Q70EL1)
Procedure, shortened: as §1

USP7 = USP7 (UniProt Q93009)
Procedure, shortened: as §1

USP8 = molecular target: T5, USP8 (UniProt P40818)
T5 sequence (whole entry): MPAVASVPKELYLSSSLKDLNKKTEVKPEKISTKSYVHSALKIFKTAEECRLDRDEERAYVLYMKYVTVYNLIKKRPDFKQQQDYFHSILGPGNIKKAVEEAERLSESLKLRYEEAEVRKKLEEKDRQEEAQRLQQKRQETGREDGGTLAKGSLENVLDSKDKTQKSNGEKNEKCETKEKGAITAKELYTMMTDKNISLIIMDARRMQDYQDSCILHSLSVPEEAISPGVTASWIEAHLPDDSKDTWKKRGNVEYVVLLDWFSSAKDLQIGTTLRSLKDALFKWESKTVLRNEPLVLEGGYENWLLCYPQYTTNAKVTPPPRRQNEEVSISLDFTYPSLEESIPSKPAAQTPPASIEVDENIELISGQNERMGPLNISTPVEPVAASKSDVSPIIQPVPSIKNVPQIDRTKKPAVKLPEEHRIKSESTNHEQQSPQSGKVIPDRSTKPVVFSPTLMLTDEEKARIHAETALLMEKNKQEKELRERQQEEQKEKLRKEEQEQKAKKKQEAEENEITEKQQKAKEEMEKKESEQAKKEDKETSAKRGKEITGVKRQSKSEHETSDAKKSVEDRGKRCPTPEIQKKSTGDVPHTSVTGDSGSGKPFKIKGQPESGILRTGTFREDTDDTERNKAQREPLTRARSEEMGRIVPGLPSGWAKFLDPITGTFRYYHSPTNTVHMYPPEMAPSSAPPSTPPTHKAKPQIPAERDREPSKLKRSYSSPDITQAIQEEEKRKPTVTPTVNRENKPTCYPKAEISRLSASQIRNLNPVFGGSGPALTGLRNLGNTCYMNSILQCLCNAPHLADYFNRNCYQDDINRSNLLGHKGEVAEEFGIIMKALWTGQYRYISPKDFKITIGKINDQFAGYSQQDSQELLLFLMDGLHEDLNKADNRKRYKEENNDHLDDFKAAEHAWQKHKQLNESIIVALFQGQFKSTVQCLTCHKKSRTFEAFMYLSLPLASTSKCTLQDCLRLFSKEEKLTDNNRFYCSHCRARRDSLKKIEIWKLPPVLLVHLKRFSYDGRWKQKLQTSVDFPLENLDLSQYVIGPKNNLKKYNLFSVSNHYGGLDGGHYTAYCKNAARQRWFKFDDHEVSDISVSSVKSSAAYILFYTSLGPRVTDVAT
Procedure, shortened: as §1

USP9X = USP9X (UniProt Q93008)
Procedure, shortened: as §1

UniProt O00487 = molecular target: UniProt O00487
Procedure, shortened: as §1

Measured: log2 ratio of Biotin-Ahx-Ub-VS probe labelling

USP46, sequence (P62068 whole entry): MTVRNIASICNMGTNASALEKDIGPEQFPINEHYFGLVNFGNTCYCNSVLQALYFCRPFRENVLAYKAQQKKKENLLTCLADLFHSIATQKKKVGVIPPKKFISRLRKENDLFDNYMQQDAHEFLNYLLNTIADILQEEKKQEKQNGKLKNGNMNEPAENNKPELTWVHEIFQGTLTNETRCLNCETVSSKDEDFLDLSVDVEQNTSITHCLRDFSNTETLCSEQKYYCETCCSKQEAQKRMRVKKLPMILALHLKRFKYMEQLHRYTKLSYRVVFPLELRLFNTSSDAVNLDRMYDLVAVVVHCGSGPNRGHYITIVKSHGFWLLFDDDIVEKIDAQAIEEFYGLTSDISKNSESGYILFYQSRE
USP7, sequence (Q93009 whole entry, looked up): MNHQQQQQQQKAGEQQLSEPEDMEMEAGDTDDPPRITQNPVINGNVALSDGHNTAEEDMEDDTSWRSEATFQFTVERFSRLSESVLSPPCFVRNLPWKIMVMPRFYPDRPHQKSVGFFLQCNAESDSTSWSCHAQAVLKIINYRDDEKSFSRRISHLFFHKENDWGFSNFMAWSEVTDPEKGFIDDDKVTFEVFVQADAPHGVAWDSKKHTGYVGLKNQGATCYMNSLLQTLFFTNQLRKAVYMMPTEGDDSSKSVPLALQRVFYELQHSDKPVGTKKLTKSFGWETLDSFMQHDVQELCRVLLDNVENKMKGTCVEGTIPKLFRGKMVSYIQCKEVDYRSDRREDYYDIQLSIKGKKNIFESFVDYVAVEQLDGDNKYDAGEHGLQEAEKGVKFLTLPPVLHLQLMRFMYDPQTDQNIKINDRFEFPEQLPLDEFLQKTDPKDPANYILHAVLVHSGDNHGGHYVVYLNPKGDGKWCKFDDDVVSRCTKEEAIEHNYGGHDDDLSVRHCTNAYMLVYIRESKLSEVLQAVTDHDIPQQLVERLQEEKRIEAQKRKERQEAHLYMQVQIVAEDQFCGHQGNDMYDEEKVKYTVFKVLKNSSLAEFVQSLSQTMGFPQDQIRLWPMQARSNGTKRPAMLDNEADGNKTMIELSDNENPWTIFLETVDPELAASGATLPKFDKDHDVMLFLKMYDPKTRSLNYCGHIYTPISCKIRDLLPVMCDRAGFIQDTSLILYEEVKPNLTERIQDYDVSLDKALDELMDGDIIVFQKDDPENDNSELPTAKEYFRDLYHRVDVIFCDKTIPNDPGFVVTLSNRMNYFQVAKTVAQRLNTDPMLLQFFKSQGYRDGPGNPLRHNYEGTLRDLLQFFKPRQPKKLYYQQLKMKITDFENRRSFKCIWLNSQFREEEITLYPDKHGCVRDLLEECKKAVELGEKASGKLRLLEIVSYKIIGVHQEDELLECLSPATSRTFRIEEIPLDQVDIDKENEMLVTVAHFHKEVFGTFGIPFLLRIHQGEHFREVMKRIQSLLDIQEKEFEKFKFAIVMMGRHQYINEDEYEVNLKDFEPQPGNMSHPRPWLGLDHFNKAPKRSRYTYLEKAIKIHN
UniProt O00487, sequence (O00487 whole entry): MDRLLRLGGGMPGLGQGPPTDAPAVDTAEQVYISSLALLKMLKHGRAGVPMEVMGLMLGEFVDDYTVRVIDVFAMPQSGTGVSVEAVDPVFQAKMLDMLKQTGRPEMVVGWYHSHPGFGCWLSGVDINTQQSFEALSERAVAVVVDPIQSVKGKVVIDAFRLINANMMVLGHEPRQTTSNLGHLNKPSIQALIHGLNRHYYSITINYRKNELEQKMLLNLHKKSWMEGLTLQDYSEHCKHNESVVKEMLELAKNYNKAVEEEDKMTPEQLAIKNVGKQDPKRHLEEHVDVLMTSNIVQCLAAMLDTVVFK
USP9X, sequence (Q93008 whole entry): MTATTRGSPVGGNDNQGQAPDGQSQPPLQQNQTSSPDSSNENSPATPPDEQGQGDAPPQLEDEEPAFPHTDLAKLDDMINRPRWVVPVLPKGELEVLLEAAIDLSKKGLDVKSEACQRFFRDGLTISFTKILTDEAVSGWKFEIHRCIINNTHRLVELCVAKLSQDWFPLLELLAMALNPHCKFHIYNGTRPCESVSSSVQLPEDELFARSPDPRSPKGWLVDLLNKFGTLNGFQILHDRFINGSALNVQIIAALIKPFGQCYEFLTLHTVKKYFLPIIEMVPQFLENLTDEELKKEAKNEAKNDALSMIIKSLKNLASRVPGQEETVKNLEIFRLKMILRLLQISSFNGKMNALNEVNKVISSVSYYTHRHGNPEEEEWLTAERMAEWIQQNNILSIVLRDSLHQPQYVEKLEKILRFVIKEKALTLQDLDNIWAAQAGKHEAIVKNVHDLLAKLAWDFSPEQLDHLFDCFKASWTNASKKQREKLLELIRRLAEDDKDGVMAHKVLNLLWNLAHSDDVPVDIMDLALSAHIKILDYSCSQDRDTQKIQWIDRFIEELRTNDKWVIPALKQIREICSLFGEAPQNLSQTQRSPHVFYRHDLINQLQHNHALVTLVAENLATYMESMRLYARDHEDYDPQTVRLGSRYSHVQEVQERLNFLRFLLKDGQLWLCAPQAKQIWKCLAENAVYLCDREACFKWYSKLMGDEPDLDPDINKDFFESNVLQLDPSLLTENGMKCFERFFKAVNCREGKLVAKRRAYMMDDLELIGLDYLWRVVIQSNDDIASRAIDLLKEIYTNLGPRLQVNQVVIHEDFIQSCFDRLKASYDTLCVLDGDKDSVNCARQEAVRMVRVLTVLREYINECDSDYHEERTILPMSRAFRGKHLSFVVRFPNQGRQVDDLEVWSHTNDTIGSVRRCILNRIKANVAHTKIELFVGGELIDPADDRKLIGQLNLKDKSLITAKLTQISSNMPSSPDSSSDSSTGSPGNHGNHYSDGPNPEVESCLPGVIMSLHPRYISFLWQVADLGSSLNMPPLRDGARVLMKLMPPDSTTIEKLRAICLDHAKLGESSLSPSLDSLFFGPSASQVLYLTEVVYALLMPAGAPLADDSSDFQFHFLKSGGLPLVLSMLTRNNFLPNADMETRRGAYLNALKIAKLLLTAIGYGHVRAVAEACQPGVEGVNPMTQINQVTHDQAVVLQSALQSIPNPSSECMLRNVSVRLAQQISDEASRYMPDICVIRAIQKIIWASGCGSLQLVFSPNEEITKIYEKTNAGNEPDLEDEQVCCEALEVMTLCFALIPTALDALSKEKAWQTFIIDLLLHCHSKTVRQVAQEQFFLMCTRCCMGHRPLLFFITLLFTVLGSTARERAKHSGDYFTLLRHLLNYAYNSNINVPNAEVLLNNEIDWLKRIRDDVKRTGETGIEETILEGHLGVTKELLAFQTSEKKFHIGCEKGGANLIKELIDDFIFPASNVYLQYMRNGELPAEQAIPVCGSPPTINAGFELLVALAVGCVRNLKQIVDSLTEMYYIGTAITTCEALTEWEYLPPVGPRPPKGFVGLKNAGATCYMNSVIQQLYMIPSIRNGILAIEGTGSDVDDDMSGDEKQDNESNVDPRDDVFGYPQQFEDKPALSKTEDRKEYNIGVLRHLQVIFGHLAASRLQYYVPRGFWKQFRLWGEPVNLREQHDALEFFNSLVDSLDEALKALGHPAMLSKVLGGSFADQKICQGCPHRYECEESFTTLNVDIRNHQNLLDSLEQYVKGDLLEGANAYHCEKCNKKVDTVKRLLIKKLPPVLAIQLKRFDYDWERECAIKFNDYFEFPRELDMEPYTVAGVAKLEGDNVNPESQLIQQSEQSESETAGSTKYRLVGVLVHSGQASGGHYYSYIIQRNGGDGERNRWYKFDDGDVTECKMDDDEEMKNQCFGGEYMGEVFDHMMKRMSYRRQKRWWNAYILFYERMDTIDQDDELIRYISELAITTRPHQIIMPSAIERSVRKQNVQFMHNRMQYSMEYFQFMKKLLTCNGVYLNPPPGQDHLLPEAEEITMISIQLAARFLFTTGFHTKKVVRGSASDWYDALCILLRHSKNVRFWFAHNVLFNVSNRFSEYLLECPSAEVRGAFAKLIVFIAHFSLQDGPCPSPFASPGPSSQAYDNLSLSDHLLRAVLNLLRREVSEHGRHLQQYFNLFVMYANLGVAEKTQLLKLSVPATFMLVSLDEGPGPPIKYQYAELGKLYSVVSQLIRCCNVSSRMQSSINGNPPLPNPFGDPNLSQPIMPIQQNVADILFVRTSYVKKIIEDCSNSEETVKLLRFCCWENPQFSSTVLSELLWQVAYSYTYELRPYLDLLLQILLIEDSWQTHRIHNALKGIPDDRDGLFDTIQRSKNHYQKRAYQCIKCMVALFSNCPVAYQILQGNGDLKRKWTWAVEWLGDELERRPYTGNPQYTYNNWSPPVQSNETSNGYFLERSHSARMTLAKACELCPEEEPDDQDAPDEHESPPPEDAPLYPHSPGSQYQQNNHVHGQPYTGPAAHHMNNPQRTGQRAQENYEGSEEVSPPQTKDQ

Cl.O=C(CCl)N1CCC(Cc2nccs2)C1 (stereo not given)
inactive: USP42 0.34 | USP46 0.105 | USP47 -0.538 | USP48 -0.286 | USP5 0.225 | USP54 0.476 | USP7 -0.334 | USP8 -0.208 | USP9X -0.186 | UniProt O00487 -0.1
